What all share (assay): NCI-60 one-dose screen, 48 h (100 = growth as untreated, 0 = no growth, -100 = all killed)
What all share (details): 10 µM

Test [1] has as its system HCT-15 colon.
Test [2] deals with SNB-75 CNS.
Test [3] has as its system SNB-19 CNS.
Test [4] deals with U251 CNS.
In test [5] the test system is SK-MEL-5 melanoma.
Test [6] has as its system UACC-62 melanoma.
The subject of test [7] is LOX IMVI melanoma.
The subject of test [8] is SK-MEL-28 melanoma.
Test [9] deals with HT29 colon.
For test [10], the system named is PC-3 prostate.

The panel holds about 83,000 compounds, 20% with a hit somewhere; the sample as a whole holds those more often.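 For each line, cells grew in 96-well plates with the test compound present at a single concentration for 48 hours.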 A number with no mark means an inactive call. Calls of active or inactive are those of the source. How the source made its calls: active means growth percent below 10; inactive means the rest.

Regarding `Clc1ccc(Cc2ccncc2)cc1`, the growth is 104% in [1]; 89.8% in [2]; 98.9% in test [3]; 113% in test [4]; 104% in test [5]; 95.3% in test [6]. For the same compound, the results for the growth in [7] and in test [8] were 97.9% and 112%, respectively.

As for `CC(C)(C)c1ccc(S(=O)(=O)N[C@H]2CC[C@H]3[C@@H]4CCc5cc(O)c([N+](=O)[O-])cc5[C@H]4CC[C@]23C)cc1`, the growth in test [1] was 87.9%; in test [9], 70%; in test [2], 5.54% (active); in test [10], 47.4%; in test [5], 83.5%; in test [6], 84.2%. Besides, in [8], the growth was 77%.

Consider `C/C=C/C1=CN2C(=O)c3cc(OC4OC(C)C(NC)C(C)(O)C4O)c(C)c(O)c3N=C[C@@H]2C1` (stereo not given in full), for which the growth in test [1] was 4.24% (active); in test [9], 5.18% (active); in test [3], 9.3% (active); in test [4], 5.6% (active); in test [10], 3.42% (active); in [5], -62.2% (active). The figures for the growth in test [6], in test [7] and in test [8] were -90.8% (active), -21.4% (active) and -37.2% (active), respectively.

Consider `O=C1/C=C/[C@@H](O)[C@@H]2C[C@@H](O)C[C@H]2/C=C/CCC[C@@H](C(F)(F)F)O1`, for which the growth in test [1] is 100%; in [9], 39.9%; in test [2], 60.7%; in test [3], 97.1%; in test [10] it was 92.9%; in [5] it was 60.5%. In addition, the growth in test [7] is 71.3%; in test [8], 61.8%.

As for `CC[N+](CC)=c1ccc2nc3c(cc(NCc4ccccc4)c4ccccc43)oc-2c1`, the growth is -45.8% (active) in test [1]; -62.9% (active) in [9]; -79.7% (active) in test [3]; -95% (active) in test [4]; -19% (active) in test [10]; -97.4% (active) in [5]. In addition, the figures for the growth in [6] and in [7] were -73% (active) and -64.2% (active), respectively.

`O=C(Nc1ccccc1)Nc1ncnc2c1ncn2-c1ccccc1`: the growth in test [1] was 85%; in test [9] it was 75.2%; in test [2], 41.5%; in test [3], 57.7%; in [5] it was 67.7%; in test [6], 91.8%. For the same compound, the growth was 91% in [7] and 94% in test [8].

As to `C[C@]12CC[C@@H]3c4ccc(O)cc4CC[C@H]3[C@@H]1CC[C@@H]2NS(=O)(=O)c1ccc(C(F)(F)F)cc1`, the growth in [1] is 32.7%; in test [2], 62.1%; in test [3] it was 97.5%; in test [10], 24.2%; in test [5], 41.2%; in test [6] it was 73.5%. Moreover, the growth in [8] is 73.1%.

For `CC(C)(C)c1nn(-c2ccccc2)c2c1CC1(CN2Cc2ccc(Cl)cc2)C(=O)c2ccccc2C1=O`, the growth in test [9] was 65.1%; in test [2] it was 120%; in test [3], 84.5%; in [4], 85.7%; in test [10] it was 44.2%; in test [5], 78.5%. Also, the growth in test [6] was 73.6%; in test [7] it was 81.8%; in test [8], 102%.

Consider `COc1nc2c(c(=O)n1C)CN(c1ccccc1)C(=O)C(C)N2` (stereo not given), for which the growth in [1] was 101%; in test [9], 99.9%; in test [2], 77.4%; in test [3] it was 96.7%; in [5] it was 104%; in [6], 91.7%. The growth was 91.6% in test [7] and 113% in test [8].

For the compound `COc1cc(-c2ccc[nH]2)[nH]c1/C=C1\N=C(C)C(C(=O)NC(C)C)=C1C`, the growth is 8.9% (active) in test [1]; -13.7% (active) in [2]; 74.5% in test [3]; 31.4% in [4]; -88.4% (active) in test [5]; -33.5% (active) in test [6]. Moreover, the growth was -62.6% (active) in test [7] and 44% in [8].

For the compound `NC1=NC(c2ccc(Cl)cc2)C2=C(N1)/C(=C/c1ccc(Cl)cc1)CCC2` (stereo not given), the growth in test [1] was 58.3%; in test [9], 7.71% (active); in test [2], 87.3%; in test [3], 85.7%; in [5] it was 87.5%; in test [6], 74.4%. The growth in test [7] is -69.6% (active); in test [8], 99.2%.

With `O=C(Nc1nc(-c2ccccc2)nc2c1sc(=S)n2-c1ccccc1)C(F)(F)F`, the growth in [9] was 94.8%; in [2], 96.5%; in test [3] it was 105%; in [4], 90.6%; in [10], 79.5%; in [5], 90.4%. In addition, the growth in [6] is 86%; in [7] it was 84.4%; in [8], 104%.

Consider `CC(C)[N+]1(C)C2CC[C@@H]1CC(OC(=O)C(CO)c1ccccc1)C2` (stereo not given in full), for which the growth is 107% in [1]; 106% in [9]; 92.4% in test [10]; 95.6% in test [5]; 108% in test [6]; 94.5% in test [7]. For the same compound, the growth in test [8] was 122%.

For the compound `COc1cc(N)c2ncccc2c1SC`, the growth in test [1] was 112%; in test [2], 91%; in test [3], 99%; in test [4], 102%; in test [10], 101%; in test [5] it was 107%. Besides, the values for the growth in [6], in test [7] and in test [8] were 110%, 93.1% and 106%, respectively.

For the compound `COc1ccc(/C(=N\N)C(=O)c2ccccc2)cc1` (tested in a mixture with another compound), the growth in test [1] is 91.1%; in [9], 87.7%; in [2], 93.2%; in [3], 94%; in test [5], 97.3%; in test [6] it was 92.8%. Besides, the growth in test [7] is 97.8%; in test [8], 102%.

Take `CCC(C)[C@H](NC(C)=O)C(=O)N[C@@H](CCCNC(=N)N)C(=O)N[C@@H](CCCCN)C(=O)N[C@@H](CC1CCC(O)CC1)C(=O)NC(C(=O)N[C@@H](CCSC)C(=O)N[C@@H](CCCNC(=N)N)C(=O)N[C@@]1(C)CCC/C=C\CCC[C@@](C)(C(=O)NC(C(=O)N[C@@H](CCC(=O)O)C(=O)N[C@@H](CC(C)C)C(=O)N[C@H](C(=O)N[C@@H](CCC(=O)O)C(N)=O)C(C)C)[C@@H](C)O)NC(=O)[C@H](CCC(N)=O)NC(=O)[C@H](CC(C)C)NC(=O)[C@H](CC(C)C)NC1=O)[C@@H](C)O` (stereo not given in full): the growth is 90.6% in [9]; 107% in test [2]; 110% in test [3]; 98.9% in test [4]; 99.1% in test [10]; 102% in test [5]. In addition, the growth in [6] was 99.6%; in test [7] it was 109%; in test [8], 94.6%.

For the origin of these results see PubChem BioAssay (NCI).
